Bioassay records as filed in PubChem.
BH1578 lux ind: inducers of Vibrio cholerae quorum light production without autoinducers, primary screen, BH1578 luxS cqsA deficient, single point; activation, % at 18.7 µM; V. cholerae BH1578 lux reporter, luminescence, 6 h; 0.16% of 350,000 active; in the data active = activation mostly above about 9.7%, no sharp cut-off
GDH-TPI counter-1: GDH-TPI coupling enzyme inhibitors, primary screen, artefact control for M. tuberculosis FBA inhibitor project, biochemical, absorbance, full deck; GDH-TPI coupled enzyme counterscreen, NADH absorbance; inhibition, % at 4.8 µM; 1.2% of 360,000 active; in the data active = inhibition above about 30%
BioA inh: M. tuberculosis BioA enzyme inhibitors, primary screen, biochemical, plate reader, single point, HTS; 7,8-diaminopelargonic acid synthase BioA (Mycobacterium tuberculosis); purified M. tuberculosis BioA enzyme; inhibition, % at 9.99 µM; 0.096% of 360,000 active; in the data active = inhibition above about 40%
Mtb FBA inh: Mtb FBA enzyme inhibitors, primary screen, biochemical, fluorescence, strain H37Rv; purified M. tuberculosis FBA, fluorescence read-out; inhibition, % at 1 µM; Fructose-bisphosphate aldolase (Mycobacterium tuberculosis (strain ATCC 25618 / H37Rv)), …; 2.3% of 360,000 active; AID 588726, 2011
Target sequence (P9WQA3 whole entry, looked up): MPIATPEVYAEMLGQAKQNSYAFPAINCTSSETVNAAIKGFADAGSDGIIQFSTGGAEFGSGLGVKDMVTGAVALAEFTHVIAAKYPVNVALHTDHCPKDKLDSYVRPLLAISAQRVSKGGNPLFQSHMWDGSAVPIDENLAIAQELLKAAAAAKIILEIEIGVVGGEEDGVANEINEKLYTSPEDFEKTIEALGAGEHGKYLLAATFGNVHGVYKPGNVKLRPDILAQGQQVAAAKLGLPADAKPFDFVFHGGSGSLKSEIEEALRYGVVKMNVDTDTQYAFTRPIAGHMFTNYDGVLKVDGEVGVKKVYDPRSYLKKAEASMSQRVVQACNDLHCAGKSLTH
Mtb FBA confirm: M. tuberculosis aldolase blockers, biochemical, fluorescence, strain H37Rv, confirmation | shares compounds with Mtb FBA inh | purified M. tuberculosis FBA, fluorescence read-out | inhibition, % at 1 µM | 78% of 5,600 active | AID 651616, 2012
GDH-TPI counter-2: GDH-TPI coupling enzyme inhibitors, artefact control for M. tuberculosis FBA inhibitor project, biochemical, fluorescence, high throughput; 81% of 5,600 active; GDH-TPI coupled enzyme counterscreen; inhibition, % at 1 µM; AID 652141, 2013; shares compounds with Mtb FBA inh; in the data active = inhibition above about 10%
A number is an active result; – = inactive; · = no result shown; + = active, no number. Rows were chosen to be rich in hits. Some 3% of all compounds tested hit in one or more screens of this group. Cut-off read from the data, not from the text of the source, unless noted: active = inhibition above about 27%; inactive = the rest.

SMILES	BH1578 lux ind	GDH-TPI counter-1	BioA inh	Mtb FBA inh	Mtb FBA confirm	GDH-TPI counter-2
O=C(O)[C@@H]1CCCN1C(=O)COc1ccc2c3c(c(=O)oc2c1)CCC3	–	–	–	42	92	68
Cc1ccc(-c2nc(P(=O)(c3ccccc3)c3ccccc3)c(N3CCOCC3)o2)cc1	·	–	·	–	·	·
CCOc1ccc(Nc2oc(-c3ccc(Cl)cc3)nc2C#N)cc1	–	–	–	–	·	·
Cc1ccc(-c2ccc(C(=O)Nc3ccccc3)o2)c2ccccc12	–	–	–	–	·	·
COc1cc(/C=N/n2cc(-c3ccccc3)[nH]c2=S)cc(OC)c1O	–	–	–	43	80	64
COc1ccc2c(Cl)c(C(=O)N/N=C/c3c(C)[nH]c4ccccc34)sc2c1	–	–	–	–	·	·
Cc1ccc(S(=O)(=O)Nc2cccc3c2O[C@@H](CN(C)CC2CCCCC2)[C@H](C)CN([C@H](C)CO)C3=O)cc1	·	·	–	·	·	·
COc1ccc(-c2cc(C(F)F)nc(-n3nc(C)cc3C)n2)cc1	–	–	–	52	63	44
COc1cccc(S(=O)(=O)Nc2ccc3c(c2)C(=O)N(C)C[C@@H](OC)[C@H](C)CN(C(=O)Cc2cccnc2)[C@@H](C)CO3)c1	·	·	–	·	·	·
COC(=O)C[C@H]1C[C@H]2c3cc(NS(=O)(=O)c4ccccc4)ccc3O[C@H]2[C@@H](CO)O1	·	·	–	·	·	·
COc1ccc(CN(C)C[C@@H]2Oc3ccc(NS(C)(=O)=O)cc3C(=O)N([C@H](C)CO)C[C@H]2C)cc1	·	·	–	·	·	·
CCC(C(=O)N1CCN(Cc2ccc3c(c2)OCO3)CC1)n1c(=O)[nH]c2ccccc2c1=O (stereo unspecified)	–	–	–	32.7	123.7	108.7
N#Cc1c(-c2c(Cl)cccc2Cl)noc1/C=C/Nc1ccc(C(=O)O)cc1	–	–	·	–	·	·
Cc1cc(N2CCCCC2)nc2ccc(NC(=O)CCC(=O)NCCC(C)C)cc12	·	–	–	54	–	–
CCCCN(C)CCNC(=O)c1cc2c(-c3cccc(OC)c3)nn(C)c2s1	–	–	–	41.5	46.5	27.4
CC(C)c1nc(N2CCN(C(=O)c3ccco3)CC2)c(C#N)c2c1COC(C)(C)C2	–	–	·	37.3	+	+
C[C@@H]1CN([C@@H](C)CO)C(=O)c2cc(NS(=O)(=O)c3cccs3)ccc2O[C@@H]1CN(C)C(=O)Nc1ccc2c(c1)OCO2	·	·	–	·	·	·
CN1CCSc2ccc(C(=O)NCc3ccccc3)cc21	–	–	–	95.8	+	167.0
CN(C)CCCNC(=O)N1c2ccccc2Sc2ccccc21	–	–	–	59	+	+
COc1ccc(-c2c(C(F)(F)F)[nH]n3c(=O)cc(-c4ccccc4)nc23)cc1	–	–	·	39	88	84
CCNC(=O)/C(C#N)=C/c1c(N2CCN(C)CC2)nc2c(C)cccn2c1=O	–	–	–	58.7	96.2	73.0
COc1ccccc1-c1cn(CC[C@H]2CC[C@@H](NC(=O)C3CCOCC3)[C@H](CO)O2)nn1	·	·	–	·	·	·
c1ccc(-c2cc(-c3nc4ccccc4[nH]3)c3ccccc3n2)cc1	–	–	·	60.3	68.7	71.2
CCOC(=O)N1CCN(C(=O)c2ccc3c(c2)N(Cc2ccccc2)CCS3)CC1	–	–	–	–	·	·
C=CCNC(=O)/C(C#N)=C/c1c(N2CCN(c3ccc(OC)cc3)CC2)nc2c(C)cccn2c1=O	–	–	–	45.9	173.8	157.9
SMILES	BH1578 lux ind	GDH-TPI counter-1	BioA inh	Mtb FBA inh	Mtb FBA confirm	GDH-TPI counter-2
C[C@@H]1CN([C@@H](C)CO)C(=O)Cc2cc(NC(=O)C3CC3)ccc2O[C@@H]1CN(C)Cc1ccc(C(=O)O)cc1	·	·	–	·	·	·
C[C@H]1CN([C@@H](C)CO)C(=O)Cc2cc(NC(=O)NC3CCCCC3)ccc2O[C@@H]1CN(C)Cc1ccc2c(c1)OCO2	·	·	–	·	·	·
C[C@H]1CN([C@@H](C)CO)C(=O)c2cc(NC(=O)CCC(F)(F)F)ccc2O[C@@H]1CN(C)C(=O)Nc1ccccc1	·	·	–	·	·	·
CO[C@H]1CN(C)C(=O)c2ccc(NS(C)(=O)=O)cc2OC[C@H](C)N(C(=O)c2ccc3c(c2)OCO3)C[C@H]1C	·	·	–	·	·	·
C[C@@H]1CCCCO[C@@H](CN(C)C(=O)c2ccccc2)[C@H](C)CN([C@H](C)CO)C(=O)c2cc(NS(=O)(=O)c3ccc(F)cc3)ccc2O1	·	·	–	·	·	·
CC(=O)N1CCC2(CC1)CC(=O)c1cc(OCC(=O)N3CCOCC3)ccc1O2	–	–	·	70	67	67
Cn1c(/C=N/n2cnnc2)nc2ccccc21	–	37.5	–	45.3	–	–
C[C@@H]1CN([C@@H](C)CO)C(=O)c2cc(NC(=O)Nc3ccc(C(F)(F)F)cc3)ccc2O[C@@H](C)CCCCO[C@H]1CN(C)Cc1ccc(Cl)c(Cl)c1	·	·	–	·	·	·
Cc1noc(C)c1NC(=O)N(C)C[C@H]1Oc2ccc(NS(C)(=O)=O)cc2CC(=O)N([C@H](C)CO)C[C@@H]1C	·	·	–	·	·	·
CC(C)(C)Sc1ccc2nc3c(n2c1)CCCC3	–	–	–	29.6	94.5	55.5
